# From ChEMBL document CHEMBL4513149, “CO-ADD screening of MMV (CH) - MMV compounds” (2021)
# Entries with a potency or affinity are not part of this list.
# Key:
# Staphylococcus aureus = conditions: Concentration 20 uM; ASSAY_TEST Inhibition of Bacterial Growth; detection method Absorption (OD600); MEDIA CAMHB; plate type 384well; NBS; CORNING #3640; time 18 hr
# Escherichia coli = conditions: Concentration 20 uM; ASSAY_TEST Inhibition of Bacterial Growth; detection method Absorption (OD600); MEDIA CAMHB; plate type 384well; NBS; CORNING #3640; time 18 hr
Compound,Inhibition (Staphylococcus aureus),Inhibition (Escherichia coli)
Cc1nn(C)c(C)c1NS(=O)(=O)c1c(Cl)cc(-c2ccnc(N3CCNCC3)c2)cc1Cl,12.75%,5.87%
CC1(C)OB(O)c2ccc(C3=NOC(c4cc(Cl)c(F)c(Cl)c4)(C(F)(F)F)C3)cc21 (stereo not given),15.02%,11.05%
Cc1cccc(C(=O)Nc2ccnc(N(C)C3CCN(CC(C)C)CC3)c2)c1,17.27%,7.9%
CO[C@@H](C(=O)N1Cc2[nH]nc(NC(=O)c3ccc(N4CCN(C)CC4)cc3)c2C1)c1ccccc1 [DANUSERTIB],12.13%,1.94%
CO[C@@H]1CN(c2ccc(C#CC3(O)CN4CCC3CC4)c(Cc3ccccc3)n2)C[C@H]1O (stereo not given in full),-11.47%,-3.76%
Cc1nn(Cc2ccccc2)c(Cl)c1C(=O)NC1CCCCCC1,11.91%,1.54%
Cc1cc(C2=NOC(c3cc(Cl)c(F)c(Cl)c3)(C(F)(F)F)C2)ccc1C(=O)NCc1ccc2c(c1)C(C)(C)OB2O (stereo not given),14.07%,6.28%
Nc1c2c(nc3sc4c(c13)CCCC4)CCCC2,6.99%,-4.01%
CC(=O)Oc1ccccc1C(=O)Nc1ncc([N+](=O)[O-])s1 [NITAZOXANIDE],50.75%,-2.79%
CNCCC(Oc1ccc(C(F)(F)F)cc1)c1ccccc1 (stereo not given) [FLUOXETINE],7.53%,3%
